# From the supplement of paper PMC4466140
# Key:
# Assay in all cases: SPOT peptide array binding signal intensity (averaged, normalized) (arbitrary units (background-subtracted, floor 0; scale differs between SH3 domains)); higher = stronger binding of the SH3 domain to the peptide
# [1] = molecular target: AgAbp1
# Method in brief: (§1)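 Four yeast species supplied the SH3 domains, which were expressed as GST fusions in E. coli BL21(DE3) and purified on glutathione Sepharose. Incubation with cellulose membranes carrying synthetic 15-mer peptides, cysteines exchanged for serines, ran overnight at 4°C at 10 μg/ml in TBS-based blocking buffer. Binding signal is reported as normalized, background-subtracted spot intensity averaged over replicates, in arbitrary units not shared between domains.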
# [2] = molecular target: AgBbc1
# Method in brief: as §1
# [3] = molecular target: AgBem1-D1
# Method in brief: as §1
# [4] = molecular target: AgBzz1-D1
# Method in brief: as §1
# [5] = molecular target: AgBzz1-D2
# Method in brief: as §1
# [6] = molecular target: AgCyk3
# Method in brief: as §1
# [7] = molecular target: AgFus1
# Method in brief: as §1
# [8] = molecular target: AgHof1
# Method in brief: as §1
# [9] = molecular target: AgHse1
# Method in brief: as §1
# [10] = molecular target: AgLsb1
# Method in brief: as §1
# [11] = molecular target: AgLsb4
# Method in brief: as §1
# [12] = molecular target: AgMyo5
# Method in brief: as §1
# [13] = molecular target: AgNbp2
# Method in brief: as §1
# [14] = molecular target: AgRvs167
# Method in brief: as §1
# [15] = molecular target: AgSho1
# Method in brief: as §1
# [16] = molecular target: AgSla1-D1-D2
# Method in brief: as §1
# [17] = molecular target: AgSla1-D3
# Method in brief: as §1
# [18] = molecular target: CaAbp1-D1
# Method in brief: as §1
# [19] = molecular target: CaAbp1-D2
# Method in brief: as §1
# [20] = molecular target: CaBbc1
# Method in brief: as §1
# [21] = molecular target: CaBem1-D1
# Method in brief: as §1
# [22] = molecular target: CaBzz1-D1
# Method in brief: as §1
# [23] = molecular target: CaBzz1-D2
# Method in brief: as §1
# [24] = molecular target: CaCyk3
# Method in brief: as §1
# [25] = molecular target: CaFus1
# Method in brief: as §1
# [26] = molecular target: CaHof1
# Method in brief: as §1
# [27] = molecular target: CaHse1
# Method in brief: as §1
# [28] = molecular target: CaLsb1
# Method in brief: as §1
# [29] = molecular target: CaLsb4
# Method in brief: as §1
# [30] = molecular target: CaMyo5
# Method in brief: as §1
# [31] = molecular target: CaNbp2
# Method in brief: as §1
# [32] = molecular target: CaRvs167
# Method in brief: as §1
# [33] = molecular target: CaRvs167-3
# Method in brief: as §1
# [34] = molecular target: CaSho1
# Method in brief: as §1
# [35] = molecular target: CaSla1-D1-D2
# Method in brief: as §1
# [36] = molecular target: CaSla1-D3
# Method in brief: as §1
# [37] = molecular target: ScAbp1
# Method in brief: as §1
# [38] = molecular target: ScBbc1
# Method in brief: as §1
# [39] = molecular target: ScBem1-D1
# Method in brief: as §1
# [40] = molecular target: ScBzz1-D1
# Method in brief: as §1
# [41] = molecular target: ScBzz1-D2
# Method in brief: as §1
# [42] = molecular target: ScCyk3
# Method in brief: as §1
# [43] = molecular target: ScFus1
# Method in brief: as §1
# [44] = molecular target: ScHof1
# Method in brief: as §1
# [45] = molecular target: ScHse1
# Method in brief: as §1
# [46] = molecular target: ScLsb1
# Method in brief: as §1
# [47] = molecular target: ScLsb2
# Method in brief: as §1
# [48] = molecular target: ScLsb3
# Method in brief: as §1
# [49] = molecular target: ScLsb4
# Method in brief: as §1
# [50] = molecular target: ScMyo3
# Method in brief: as §1
# [51] = molecular target: ScMyo5
# Method in brief: as §1
# [52] = molecular target: ScNbp2
# Method in brief: as §1
# [53] = molecular target: ScPex13
# Method in brief: as §1
# [54] = molecular target: ScRvs167
# Method in brief: as §1
# [55] = molecular target: ScSho1
# Method in brief: as §1
# [56] = molecular target: ScSla1-D1-D2
# Method in brief: as §1
# [57] = molecular target: ScSla1-D3
# Method in brief: as §1
# [58] = molecular target: SpAbp1-D1
# Method in brief: as §1
# [59] = molecular target: SpBbc1
# Method in brief: as §1
# [60] = molecular target: SpBzz1-D1
# Method in brief: as §1
# [61] = molecular target: SpBzz1-D2
# Method in brief: as §1
# [62] = molecular target: SpCyk3
# Method in brief: as §1
# [63] = molecular target: SpHof1
# Method in brief: as §1
# [64] = molecular target: SpHof1-2
# Method in brief: as §1
# [65] = molecular target: SpHof1-3
# Method in brief: as §1
# [66] = molecular target: SpHse1
# Method in brief: as §1
# [67] = molecular target: SpLsb1
# Method in brief: as §1
# [68] = molecular target: SpLsb4
# Method in brief: as §1
# [69] = molecular target: SpMyo1
# Method in brief: as §1
# [70] = molecular target: SpNbp2
# Method in brief: as §1
# [71] = molecular target: SpPex13
# Method in brief: as §1
# [72] = molecular target: SpRvs167
# Method in brief: as §1
# [73] = molecular target: SpSla1-D1-D2
# Method in brief: as §1
# [74] = molecular target: SpSla1-D3
# Method in brief: as §1
binder,measurement,setting,value
RKQRSIPLSPIVPES,SPOT peptide array binding signal intensity,[1],7
same,SPOT peptide array binding signal intensity,[2],17
same,SPOT peptide array binding signal intensity,[3],77
same,SPOT peptide array binding signal intensity,[4],15.5
same,SPOT peptide array binding signal intensity,[5],32
same,SPOT peptide array binding signal intensity,[6],2
same,SPOT peptide array binding signal intensity,[7],104
same,SPOT peptide array binding signal intensity,[8],35.5
same,SPOT peptide array binding signal intensity,[9],375
same,SPOT peptide array binding signal intensity,[10],1.5
same,SPOT peptide array binding signal intensity,[11],45.5
same,SPOT peptide array binding signal intensity,[12],0.25
same,SPOT peptide array binding signal intensity,[13],59
same,SPOT peptide array binding signal intensity,[14],3.33
same,SPOT peptide array binding signal intensity,[15],13
same,SPOT peptide array binding signal intensity,[16],≤ 0
same,SPOT peptide array binding signal intensity,[17],3
same,SPOT peptide array binding signal intensity,[18],236
same,SPOT peptide array binding signal intensity,[19],98.5
same,SPOT peptide array binding signal intensity,[20],175
same,SPOT peptide array binding signal intensity,[21],13
same,SPOT peptide array binding signal intensity,[22],58
same,SPOT peptide array binding signal intensity,[23],136
same,SPOT peptide array binding signal intensity,[24],48
same,SPOT peptide array binding signal intensity,[25],368
same,SPOT peptide array binding signal intensity,[26],0.25
same,SPOT peptide array binding signal intensity,[27],12.2
same,SPOT peptide array binding signal intensity,[28],0.5
same,SPOT peptide array binding signal intensity,[29],64
same,SPOT peptide array binding signal intensity,[30],3.5
same,SPOT peptide array binding signal intensity,[31],297
same,SPOT peptide array binding signal intensity,[32],5.17
same,SPOT peptide array binding signal intensity,[33],1.25
same,SPOT peptide array binding signal intensity,[34],83
same,SPOT peptide array binding signal intensity,[35],15
same,SPOT peptide array binding signal intensity,[36],≤ 0
same,SPOT peptide array binding signal intensity,[37],11
same,SPOT peptide array binding signal intensity,[38],20.2
same,SPOT peptide array binding signal intensity,[39],7
same,SPOT peptide array binding signal intensity,[40],25.5
same,SPOT peptide array binding signal intensity,[41],12.5
same,SPOT peptide array binding signal intensity,[42],37
same,SPOT peptide array binding signal intensity,[43],98
same,SPOT peptide array binding signal intensity,[44],0.5
same,SPOT peptide array binding signal intensity,[45],679
same,SPOT peptide array binding signal intensity,[46],1.75
same,SPOT peptide array binding signal intensity,[47],2
same,SPOT peptide array binding signal intensity,[48],243
same,SPOT peptide array binding signal intensity,[49],9
same,SPOT peptide array binding signal intensity,[50],7
same,SPOT peptide array binding signal intensity,[51],6.25
same,SPOT peptide array binding signal intensity,[52],142
same,SPOT peptide array binding signal intensity,[53],4.5
same,SPOT peptide array binding signal intensity,[54],39.7
same,SPOT peptide array binding signal intensity,[55],284
same,SPOT peptide array binding signal intensity,[56],193
same,SPOT peptide array binding signal intensity,[57],57.2
same,SPOT peptide array binding signal intensity,[58],85
same,SPOT peptide array binding signal intensity,[59],0.25
same,SPOT peptide array binding signal intensity,[60],171
same,SPOT peptide array binding signal intensity,[61],0.5
same,SPOT peptide array binding signal intensity,[62],1.5
same,SPOT peptide array binding signal intensity,[63],26.8
same,SPOT peptide array binding signal intensity,[64],2.25
same,SPOT peptide array binding signal intensity,[65],340
same,SPOT peptide array binding signal intensity,[66],293
same,SPOT peptide array binding signal intensity,[67],2
same,SPOT peptide array binding signal intensity,[68],25.5
same,SPOT peptide array binding signal intensity,[69],3
same,SPOT peptide array binding signal intensity,[70],115
same,SPOT peptide array binding signal intensity,[71],≤ 0
same,SPOT peptide array binding signal intensity,[72],18.8
same,SPOT peptide array binding signal intensity,[73],≤ 0
same,SPOT peptide array binding signal intensity,[74],1
KRNRLKILLPFLEQS,SPOT peptide array binding signal intensity,[1],7
same,SPOT peptide array binding signal intensity,[2],1.75
same,SPOT peptide array binding signal intensity,[3],102
same,SPOT peptide array binding signal intensity,[4],9
same,SPOT peptide array binding signal intensity,[5],41
same,SPOT peptide array binding signal intensity,[6],0.5
same,SPOT peptide array binding signal intensity,[7],1340
same,SPOT peptide array binding signal intensity,[8],30.5
same,SPOT peptide array binding signal intensity,[9],1380
same,SPOT peptide array binding signal intensity,[10],3.5
same,SPOT peptide array binding signal intensity,[11],126
same,SPOT peptide array binding signal intensity,[12],0.5
same,SPOT peptide array binding signal intensity,[13],102
same,SPOT peptide array binding signal intensity,[14],2.33
same,SPOT peptide array binding signal intensity,[15],200
same,SPOT peptide array binding signal intensity,[16],49.5
same,SPOT peptide array binding signal intensity,[17],12.5
same,SPOT peptide array binding signal intensity,[18],342
same,SPOT peptide array binding signal intensity,[19],154
same,SPOT peptide array binding signal intensity,[20],27
same,SPOT peptide array binding signal intensity,[21],≤ 0
same,SPOT peptide array binding signal intensity,[22],5
same,SPOT peptide array binding signal intensity,[23],66.8
same,SPOT peptide array binding signal intensity,[24],3
same,SPOT peptide array binding signal intensity,[25],4760
same,SPOT peptide array binding signal intensity,[26],0.5
same,SPOT peptide array binding signal intensity,[27],57.2
same,SPOT peptide array binding signal intensity,[28],9.75
same,SPOT peptide array binding signal intensity,[29],21
same,SPOT peptide array binding signal intensity,[30],3
APERAVPILPPRNNV,SPOT peptide array binding signal intensity,[61],≤ 0
same,SPOT peptide array binding signal intensity,[62],13
same,SPOT peptide array binding signal intensity,[63],3
same,SPOT peptide array binding signal intensity,[64],8
same,SPOT peptide array binding signal intensity,[65],20.8
same,SPOT peptide array binding signal intensity,[66],2.5
same,SPOT peptide array binding signal intensity,[67],83.8
same,SPOT peptide array binding signal intensity,[68],3550
same,SPOT peptide array binding signal intensity,[69],926
same,SPOT peptide array binding signal intensity,[70],≤ 0
same,SPOT peptide array binding signal intensity,[71],2
same,SPOT peptide array binding signal intensity,[72],1250
same,SPOT peptide array binding signal intensity,[73],≤ 0
same,SPOT peptide array binding signal intensity,[74],≤ 0
